# An excerpt weighted towards active compounds, which were near 2.3% of everything screened.
# TRPV1 potentiator: human TRPV1 potentiation; 320,000 compounds, 0.02% hits; potentiation, % at 8.33 µM; TRPV1-expressing cells, Fluo-8 calcium influx, capsaicin EC20 potentiation; AID 540277; in the data active means potentiation above about 80%; inconclusive means between about 30% and that limit; further: 0% is about no effect
# Target sequence (Q8NER1 whole entry, looked up): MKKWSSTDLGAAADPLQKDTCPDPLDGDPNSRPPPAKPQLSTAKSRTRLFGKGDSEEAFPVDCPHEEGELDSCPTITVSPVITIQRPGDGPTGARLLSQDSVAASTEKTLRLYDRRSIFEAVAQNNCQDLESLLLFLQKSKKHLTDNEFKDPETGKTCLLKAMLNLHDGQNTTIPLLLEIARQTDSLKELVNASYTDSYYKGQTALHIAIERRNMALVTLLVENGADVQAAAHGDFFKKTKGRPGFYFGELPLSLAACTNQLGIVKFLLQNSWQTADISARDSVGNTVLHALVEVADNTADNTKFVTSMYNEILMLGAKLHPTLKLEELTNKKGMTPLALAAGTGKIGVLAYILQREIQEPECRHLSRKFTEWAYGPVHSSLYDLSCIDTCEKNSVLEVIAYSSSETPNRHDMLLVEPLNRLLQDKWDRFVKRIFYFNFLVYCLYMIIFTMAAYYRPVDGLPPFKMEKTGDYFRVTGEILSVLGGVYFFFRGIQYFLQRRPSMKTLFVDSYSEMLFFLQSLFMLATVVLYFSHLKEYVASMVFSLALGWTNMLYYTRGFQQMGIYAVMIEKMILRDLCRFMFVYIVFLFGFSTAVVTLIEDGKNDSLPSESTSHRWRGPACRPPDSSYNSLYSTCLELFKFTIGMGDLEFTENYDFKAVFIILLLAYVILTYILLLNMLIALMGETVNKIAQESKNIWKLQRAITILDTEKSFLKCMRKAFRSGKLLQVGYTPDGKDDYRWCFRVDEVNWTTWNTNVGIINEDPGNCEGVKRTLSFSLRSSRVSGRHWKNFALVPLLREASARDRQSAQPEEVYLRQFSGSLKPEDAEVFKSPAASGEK
#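 Fluo-8 calcium influx in TRPV1-expressing cells, kinetic read (ex 480/em 520 nm). Compound added and read 3 min for agonist activity, followed by capsaicin at EC20 final and 2 min further read for enhancement.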
# FUS yeast rescue: rescues growth of FUS-expressing yeast; S. cerevisiae FUS-expressing, growth rescue, OD600, 24 h; Potency, µM (doses to about 76.6 µM), usual class: activators; 390,000 compounds, 0.24% hits;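 further: potency means the concentration at half of the fitted maximal effect; plate controls were DMSO vehicle for no effect and reference control for full effect; nearly all actives have a fitted effect of over 55% in size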
#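 Absorbance at 600 nm, taken 24hr after compound addition, measured rescue of FUS-yeast growth at 30C. Induction used 2% galactose with seeding at OD 0.005. Controls: CP55940 from 92uM final, DMSO only.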
# ELG1 DNA repair: ELG1-dependent DNA repair inhibition; Potency, µM (highest dose often 46.1 µM), for inactives: top-dose activity change, negative = inhibition, most hits filed as inhibitors; HEK293T ELG1-luciferase reporter, luminescence, 16 h; DNA damage induced by 5-fluorouridine; 330,000 compounds, 2.3% hits; further: potency means the concentration at half of the fitted maximal effect; on the % scale 0 is the no-effect control and ±100 the full control effect; nearly all actives have a fitted effect of over 55% in size
#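 HEK293T cells expressing luciferase-tagged ELG1 (2,000/well) received 5-Fluorouridine plus compound or DMSO for 16 hr at 37 °C. Luciferase was read by ONE-Glo luminescence after 30 min at room temperature.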
# TRPV1 ag: human TRPV1 agonism; TRPV1-expressing cells, Fluo-8 calcium influx, agonist mode; activation, % at 8.33 µM; 320,000 compounds, 0.19% hits; AID 540275; in the data active means activation above about 80%; inconclusive means between about 30% and that limit; further: 0% is about no effect
#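 Fluo-8 calcium influx in TRPV1-expressing cells, kinetic read (ex 480/em 520 nm). Compound added and read 3 min for agonist activity, followed by capsaicin at EC20 final and 2 min further read for enhancement.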
# Giardia kill: kills Giardia lamblia | Giardia lamblia trophozoite viability | activity change, % at 7.66 µM, hits read low | 340,000 compounds, 0.15% hits; in the data active means activity change below about -80%; inconclusive means between about -30% and that limit;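 further: parasites exposed to compound for two days anaerobically before the ATP read; on the % scale 0 is the no-effect control and ±100 the full control effect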
#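 Trophozoites 100 cells/well + cpd; 48 hrs, 37 deg C, anaerobic. ATPLite 1-Step added, 15-30 min RT, luminescence read (ATP-based viability).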
# * marks the source's active call; other numbers are inactive results; i = inactive; ? = inconclusive; . = no result shown. Unless noted, the call rests on the fitted dose curve; in most records, active means well fitted curve in the direction sought with a large enough effect; inconclusive means small, poorly fitted or top-dose-only effect, or another doubt; inactive means no such curve, though single readings can be large; an effect the other way counts as inactive or inconclusive.
SMILES,TRPV1 potentiator,FUS yeast rescue,ELG1 DNA repair,TRPV1 ag,Giardia kill
COc1cccc(-c2cc(C(F)(F)F)nc(NCCc3ccc(OC)c(OC)c3)n2)c1,.,i,.,.,.
CC(=O)c1ccccc1OCC(O)Cn1c(CO)nc2ccccc21 (configuration not stated),.,i,.,.,.
Cc1nc2ccc(NC(=O)c3ccc(F)cc3F)cc2c(=O)[nH]1,.,i,.,.,.
Cc1ccc(-c2cc(C(=O)N(C)Cc3cnn(C)c3C)c3cc(Br)ccc3n2)cc1,4.2,.,5.8µM*,?,23.7
COC(=O)c1ccccc1NC(=O)CN1CCC(n2nnc3cc(C(F)(F)F)ccc32)CC1,-1.8,.,?,2.3,-8.3
N#Cc1cccc(NC(=O)COc2ccc(-n3ccnc3)cc2)c1,-4.6,i,13µM*,1.7,5.0
CCn1c(CSCc2ccc(C)cc2)nnc1SCC(=O)N1CCN(c2ccccc2)CC1,23.8,?,18.4µM*,3.9,30.7
CCc1cccc(C)c1NC(=O)C(CC)n1ncn2c(cc3cc(C)ccc32)c1=O (configuration not stated),.,i,.,.,.
N#Cc1sc2nc3c(c(-c4ccco4)c2c1N)CCCC3,8.6,i,0.0%,3.7,-19.5
CCc1ccc(NCc2cc3cc4c(cc3n(CC(=O)Nc3ccccc3Cl)c2=O)OCO4)cc1,.,i,.,.,.
O=C(NCCc1ccccc1)C(=O)NCC(c1cccnc1)N1CCN(c2ccccc2F)CC1 (configuration not stated),.,i,.,.,.
CCN=C1S/C(=C\c2cc(OCC)c(O)cc2Br)C(=O)N1CC,2.0,i,18.4µM*,8.0,-3.9
CC(C)(C)OC(=O)N1CCC(NC(=O)c2[nH]cnc2C(=O)Nc2cccc(Cl)c2)CC1,-17.7,i,18.3µM*,-0.7,25.4
CCCCCn1c(N2CCN(Cc3ccccc3)CC2)nc2c1c(=O)[nH]c(=O)n2C,-33.9,i,16.4µM*,22.1,4.0
Cn1cc(C(=O)NCCc2ccc(Cl)cc2)c(=O)c2cc(S(=O)(=O)N3CCOCC3)ccc21,.,i,.,.,.
Cc1ccc(OCc2nnc(SCC(=O)c3ccccc3)n2-c2ccccc2)cc1,-8.4,?,23.1µM*,?,15.2
COc1ccc(-n2ccnc(NCCc3ccc(S(N)(=O)=O)cc3)c2=O)cc1,.,i,.,.,.
CCOC(=O)c1sc2nc(C)nc(Nc3ccccc3)c2c1C,-5.0,i,-5.2%,12.0,-1.2
COc1ccc(OC)c(NC(=O)Nc2c(O)ccc3ccccc23)c1,.,i,.,.,0.4
O=C(Nc1ccccc1)N1CCN(c2cccc(C(F)(F)F)c2)CC1,-1.7,i,?,?,14.3
CCOc1ccccc1NC(=O)N1CCc2c(sc3c2CCCC3)C1c1ccccc1 (configuration not stated),.,i,.,.,.
COc1ccc(Cc2nc3ccc(C(=O)NCc4cc(Br)ccc4OC)cc3o2)cc1,.,i,.,.,.
CC(O)CNc1nc2c(c(=O)n(C)c(=O)n2C)n1C/C=C/c1ccccc1 (configuration not stated),0.9,i,23.1µM*,-1.6,-14.2
NC(=O)CSc1ccc2nnc(-c3ccncc3)n2n1,.,.,.,.,15.4
Cc1ccc2oc3c(c(=O)c2c1)C(c1ccccc1F)N(c1ccccn1)C3=O (configuration not stated),.,i,.,.,.
SMILES,TRPV1 potentiator,FUS yeast rescue,ELG1 DNA repair,TRPV1 ag,Giardia kill
COc1ccc(CN2CCN(C(=O)c3ccc(S(=O)(=O)N4CCCCCC4)cc3)CC2)cc1F,-36.2,i,6.51µM*,23.7,-18.2
O=S1(=O)C=C(Sc2nnc(-c3ccccc3)o2)c2ccccc21,?,i,16.4µM*,-0.8,5.6
CCOc1cc(N2CCOCC2)c(OCC)cc1NC(=O)c1nc2nc(C)cc(C)n2n1,-5.5,i,7.94µM*,1.1,10.7
O=C(c1ccc(CS(=O)Cc2ccc(Cl)cc2)o1)N1CCN(c2ccccn2)CC1 (configuration not stated),3.2,i,?,0.0,-3.6
c1ccc(Nc2ncnc3c2oc2ccccc23)cc1,-4.5,i,.,81.0*,11.3
COc1cc(-c2c(C#N)c(N)nc(SCc3ccncc3)c2C#N)cc(OC)c1OC,-5.1,i,11.2µM*,2.2,15.1
COc1cccc(CNC(=O)CC(c2ccc(C)cc2)N2Cc3ccccc3C2=O)c1 (configuration not stated),.,i,.,.,.
COc1ccc(NC(=O)CN(C)C(=O)c2cccc(S(=O)(=O)N3CCN(c4ccc(F)cc4)CC3)c2)cc1,.,22.4µM*,.,.,-20.0
O=C(NN1C(=O)c2ccccc2NC1c1ccc([N+](=O)[O-])o1)c1ccc([N+](=O)[O-])cc1 (configuration not stated),16.0,i,?,3.5,?

# Source: PubChem (National Center for Advancing Translational Sciences (NCATS))
